# Sampled rows, rich in hits. Any-hit rate of the full collection: about 1.1%.
# MOR-DOR ag – agonists of OPRM1-OPRD1 heterodimerization, primary screen, cell-based, luminescence | Mu-type opioid receptor (Homo sapiens) + Delta-type opioid receptor (Homo sapiens), … | cells | activation, % at 9.3 µM | hit rate 0.3% among 340,000 | AID 504326, 2011; in the data active = activation above about 18%;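 also: 0% = vehicle-treated cells and 100% = reference agonist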
# OPRM1-OPRD1 inv – inverse agonists of MOR-DOR heterodimerization, primary screen, cell-based, luminescence | Mu-type opioid receptor (Homo sapiens) + Delta-type opioid receptor (Homo sapiens), … | cell-based MOR-DOR heterodimer luminescence, inverse agonism | inhibition, % at 9.3 µM | hit rate 0.21% among 340,000 | AID 504357, 2011; in the data active = inhibition above about 22%, passing the limit was not always enough;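 also: 0% = cells with DMSO and 100% = wells without cells with DMSO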
# HTR5A inv ag – HTR5A inverse agonists in luminescence cell assay, primary screen, counter-screen for OPRM1-OPRD1 heterodimer inverse agonist project, full-deck HTS. hit rate 0.083% among 340,000. HTR5A cell line, inverse agonism. inhibition, % at 9.3 µM. AID 504634, 2011; in the data active = inhibition mostly above about 23%, no sharp cut-off; inactive = mostly below about 18%;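 also: 0% = cells with DMSO and 100% = no-cell wells with DMSO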
# HTR5A ag ctr – HTR5A agonists in luminescence cell assay, primary screen, counter-screen for OPRM1-OPRD1 heterodimer agonist project, full-deck HTS. activation, % at 9.3 µM. cell-based. hit rate 0.61% among 340,000. 5-hydroxytryptamine receptor 5A (Homo sapiens), P47898; in the data active = activation mostly above about 9.5%, no sharp cut-off; inactive = mostly below about 7.6%;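 also: 0% = cells with vehicle only and 100% = reference agonist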
# Active calls of the source: *; i = inactive; + = active, no number.
SMILES,MOR-DOR ag,OPRM1-OPRD1 inv,HTR5A inv ag,HTR5A ag ctr
Cc1ccc(C(=O)NC(C(=O)OCc2cn3cc(Cl)ccc3n2)C(C)C)cc1 (centres undefined),-2.4,8.8,-0.7,-0.5
COCC(C)n1c(C)cc(C(=O)COC(=O)C2=NN(c3ccccc3)C(=O)CC2)c1C (centres undefined),-2.6,12.2,2.8,-1.1
CC1CC(=O)C(C(C2=C(O)CC(C)CC2=O)c2ccccc2)=C(O)C1 (centres undefined),0.2,-0.9,-38.2,9.3*
NC(=O)CN1CCN(c2cccc(Cl)c2)CC1,-1.9,9.7,0.0,13.6*
Cc1nn(-c2ccccn2)c2c1C(c1ccccc1Cl)C1=C(N2)c2ccccc2C1=O (centres undefined),-3.8,25.9*,-13.4,3.5
CN(Cc1ccccc1)C(=O)CCCn1c(=O)[nH]c2cc(Cl)ccc2c1=O,-1.2,5.7,13.4,13.4*
Cc1cccc(NC(=O)CN2C(=O)N/C(=C/c3ccc(C)s3)C2=O)c1,23.4*,-145.4,-23.4,12.0*
CC(C)(C)C(=O)NC(=S)NNC(=O)c1ccc(-c2ccccc2)cc1,-6.0,30.4*,87.0*,-23.2
CC1CCC(NC(=O)N(CCCl)N=O)CC1 (centres undefined),-1.3,7.1,-0.2,0.1
O=C(NC(C(=O)c1ccccc1)N1CCOCC1)c1cccs1 (centres undefined),1.1,-6.6,-26.1,12.5*
NC(=O)c1ccc(N=C2C(=O)Nc3ccc([N+](=O)[O-])cc32)cc1,0.1,-0.8,-13.7,4.8
Cc1ccc(CNC(=O)/C=C/c2ccccc2Cl)cc1,0.4,-2.3,-39.8,11.0*
C/C(=N/NS(=O)(=O)c1ccccc1)c1c[nH]c2ccccc12,-1.4,7.9,-44.3,12.1*
Cc1ccc2c(c1)C(c1ccc(O)cc1)(c1ccc(O)cc1)C(=O)N2C,-1.5,7.3,-28.2,10.4*
O=C1Nc2ccccc2C1=Nc1cccc(Cl)c1,-11.0,52.8*,20.6,-5.6
Cc1ccc(N(NC(=O)C(O)(c2ccccc2)c2ccccc2)C(=O)CCl)cc1,31.4*,-162.3,10.6,48.2*
O=C(Nc1ccccc1Cl)NC1(C(=O)NCCCN2CCOCC2)CCCCC1,-1.4,8.2,-45.9,-1.2
O/C(=C\c1nc2ccccc2nc1/C=C(\O)c1ccccc1)c1ccccc1,-13.8,71.4*,4.1,-8.7
O=c1oc(-c2cccs2)nc2ccccc12,-0.1,0.7,3.9,13.8*
C/C(=N/NS(=O)(=O)c1cc(C)ccc1C)c1c[nH]c2ccccc12,0.8,-3.9,-5.4,11.9*
O=C(COC(=O)c1ccc(F)cc1F)Nc1cccc(S(=O)(=O)N2CCOCC2)c1,-0.4,2.4,25.5,3.6
O=C(NC1CCN(S(=O)(=O)c2ccc(F)cc2)CC1)c1cccnc1,-2.2,11.8,-22.1,7.8
CCc1nnc(NS(=O)(=O)c2ccc(Nc3ccc([N+](=O)[O-])c4nonc34)cc2)s1,-6.5,36.1*,30.9*,-11.2
CCS(=O)(=O)c1nc(S(=O)(=O)c2ccc(C)cc2)c(N2CCOCC2)s1,0.5,-2.6,17.5,11.2*
CCN(C(=O)COC(=O)CCOc1cc(C)ccc1C)c1c(N)n(Cc2ccccc2)c(=O)[nH]c1=O,-3.1,11.5,-8.2,-2.4
SMILES,MOR-DOR ag,OPRM1-OPRD1 inv,HTR5A inv ag,HTR5A ag ctr
COc1cccc(-c2cc(C(=O)Nc3ccncc3)c3ccccc3n2)c1,15.4,-82.5,-29.5,13.7*
COc1ccc2[nH]cc(CCn3ccc(=O)c(C)c3C)c2c1,-2.3,11.2,5.3,11.3*
NC(=O)c1c(NC(=O)CSc2nnc(Cc3ccccc3)n2Cc2ccco2)sc2c1CCC2,0.2,-1.0,-10.8,3.1
Cc1ccccc1CN(C)C(=O)CNC(=O)c1ccc2ccccc2c1,-5.3,23.5,3.6,-1.0
CCOC(=O)N1CCC(N2C(=O)c3ccc(C(=O)Nc4ccc(OC)c(OC)c4)cc3C2=O)CC1,-0.5,2.9,-17.8,4.4
CC(Sc1nnc(Nc2ccccc2F)s1)C(=O)NC1CC1 (centres undefined),-1.3,5.3,18.1,-7.4
CCCn1c(N)c(N(CCOC)C(=O)c2cc(C)cc(C)c2)c(=O)[nH]c1=O,-0.6,3.2,8.0,-4.5
O=C(CSc1nnc2ccc(-c3ccc(F)cc3)nn12)N1CCOCC1,-0.6,3.5,4.0,-1.5
COc1ccc(/C=N/n2cnnc2)cc1Oc1nc(Cl)ncc1F,-0.3,1.4,-29.8,11.6*
O=C1c2ccccc2-c2nnc(-c3ccc(O)cc3)cc21,-3.9,18.3,-7.0,-2.4
Cc1cccc(C)c1NC(=O)CN(C)C(=O)C1CC1C (centres undefined),-0.8,4.3,-2.4,0.7
O=C(Cc1ccc([N+](=O)[O-])cc1)N/N=C/c1cccs1,-1.4,7.3,0.4,3.0
COc1cc2c(cc1OC)CN(C(=O)Nc1ccccc1Cl)CC2,-1.8,9.7,-1.5,-0.7
CSc1cccc(NC(=O)CNC(=O)c2ccc3c(c2)OCO3)c1,-0.6,4.1,23.7,10.5*
O=C(N/N=C/c1ccccc1OC(F)F)c1cc(-c2ccncc2)nc2ccccc12,1.4,-7.0,-3.2,12.4*
Cc1ccc(S(=O)(=O)c2nc(S(C)(=O)=O)sc2N2CCOCC2)cc1,-1.6,8.3,-0.7,1.0
CCc1nnc(NC(=O)CCc2ccccc2OC)s1,2.9,-18.5,-22.3,7.9
O=C(Nc1ccccc1F)c1ccc(CNS(=O)(=O)c2cccc(C(F)(F)F)c2)cc1,6.2,-25.6,-29.3,11.5*
CCOC(=O)c1sc(N/N=C/c2cccc(C)c2)nc1C,3.2,-18.3,-1.6,-0.5
C=CCNC(=S)N/N=C(\C)c1ccccn1,-7.2,34.6*,12.9,-5.4
O=C(Nc1ccc(Oc2cccnc2)cc1)C1CCN(Cc2cc(Cl)ccc2O)CC1,-0.6,3.1,9.0,2.5
Cc1ccc(NC(=O)Cn2nnc(C(=O)Nc3ccc(C)c(C)c3)c2N)cc1,-0.8,3.8,-13.6,4.5
C/C(CC(=O)Nc1ccc(C)c(Cl)c1)=N\NC(=O)Cc1ccccc1,1.5,-7.4,-31.8,12.2*
Fc1cccc(Cl)c1CSC1=NCCS1,2.0,-16.6,-12.3,2.1
Nc1nonc1C(=O)N/N=C/c1ccncc1,0.4,-2.1,-26.9,10.9*
O=C(NCCc1ccccc1Cl)c1cc(COc2ccc(F)cc2F)on1,1.3,-5.4,9.6,-3.7
